# Results taken from publication PMC7862700, “An all-to-all approach to the identification of sequence-specific readers for epigenetic DNA modifications on cytosine”.
# Key:
# Experiment in all cases: DAPPL (digital affinity profiling via proximity ligation, sequencing); 10 mM Tris-HCl pH 7.5, 50 mM NaCl, 1 mM DTT, 4% glycerol, room temperature, 30 min; GST-TFs on glutathione beads, 16-mer random dsDNA library, 0.1% formaldehyde crosslink after washing; high values mean tight binding
# FLI1 = target: T1, FLI1 (Homo sapiens, UniProt Q01543 1-452); conditions: protein: recombinant; tags: N-terminal GST; dsDNA, one strand shown
# T1 sequence: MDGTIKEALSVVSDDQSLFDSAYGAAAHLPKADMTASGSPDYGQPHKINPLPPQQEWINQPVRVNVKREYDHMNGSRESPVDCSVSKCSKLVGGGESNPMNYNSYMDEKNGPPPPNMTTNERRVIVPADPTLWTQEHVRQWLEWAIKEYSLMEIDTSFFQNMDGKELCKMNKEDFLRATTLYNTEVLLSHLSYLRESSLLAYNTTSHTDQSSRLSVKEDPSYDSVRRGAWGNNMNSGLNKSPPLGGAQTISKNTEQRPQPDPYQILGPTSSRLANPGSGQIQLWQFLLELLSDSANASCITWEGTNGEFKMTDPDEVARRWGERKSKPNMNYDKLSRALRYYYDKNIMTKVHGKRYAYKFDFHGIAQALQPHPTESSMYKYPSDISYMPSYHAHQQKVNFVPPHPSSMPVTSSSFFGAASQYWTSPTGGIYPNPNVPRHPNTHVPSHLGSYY
# Outline: (§1)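 Pools of DNA-barcoded human transcription factors, expressed in yeast as GST fusions on glutathione beads and combined with a tag-only sample, were incubated with 200 nmole of a 16-mer random double-stranded DNA library. Incubation took 30 min at room temperature in Tris/NaCl/DTT/glycerol buffer and was followed by washing, 0.1% formaldehyde crosslinking, proximity ligation (BsaI/T4 ligase, 1 h, 37 °C), PCR amplification and sequencing on an Illumina NextSeq500. Binding signal is the ratio of a hexamer's read frequency for a factor to its frequency for the tag-only sample.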
# ELK1 = target: T2, ELK1 (Homo sapiens, UniProt P19419 1-428); conditions: protein: recombinant; tags: N-terminal GST; dsDNA, one strand shown
# T2 sequence: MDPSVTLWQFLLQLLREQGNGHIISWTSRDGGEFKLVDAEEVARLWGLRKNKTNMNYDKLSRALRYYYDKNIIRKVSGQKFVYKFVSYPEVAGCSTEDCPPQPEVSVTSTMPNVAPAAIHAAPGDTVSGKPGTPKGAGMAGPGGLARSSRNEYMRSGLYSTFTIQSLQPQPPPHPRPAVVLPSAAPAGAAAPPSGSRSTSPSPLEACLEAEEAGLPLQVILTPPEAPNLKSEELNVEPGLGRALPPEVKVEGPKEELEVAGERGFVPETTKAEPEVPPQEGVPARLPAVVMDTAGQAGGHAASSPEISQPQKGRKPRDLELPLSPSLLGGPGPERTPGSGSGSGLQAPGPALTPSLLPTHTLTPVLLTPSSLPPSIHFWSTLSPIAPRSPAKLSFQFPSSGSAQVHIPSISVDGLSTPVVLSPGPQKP
# Outline: as §1
# GABPA = target: T3, GABPA (Homo sapiens, UniProt Q06546 1-454); conditions: protein: recombinant; tags: N-terminal GST; dsDNA, one strand shown
# T3 sequence: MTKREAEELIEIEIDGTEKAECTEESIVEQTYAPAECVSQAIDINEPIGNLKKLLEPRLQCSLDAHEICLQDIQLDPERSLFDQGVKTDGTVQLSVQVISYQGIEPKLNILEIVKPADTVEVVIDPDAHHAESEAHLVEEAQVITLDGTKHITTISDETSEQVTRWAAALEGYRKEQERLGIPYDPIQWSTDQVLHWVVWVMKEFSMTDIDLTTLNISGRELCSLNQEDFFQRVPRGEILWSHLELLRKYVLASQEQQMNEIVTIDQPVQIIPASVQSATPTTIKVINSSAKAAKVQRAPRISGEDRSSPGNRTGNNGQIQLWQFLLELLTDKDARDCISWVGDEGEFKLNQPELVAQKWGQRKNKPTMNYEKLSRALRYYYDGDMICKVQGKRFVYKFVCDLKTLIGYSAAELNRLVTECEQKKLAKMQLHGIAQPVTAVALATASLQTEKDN
# Outline: as §1
# ERG = target: T4, ERG (Homo sapiens, UniProt P11308 1-479); conditions: protein: recombinant; tags: N-terminal GST; dsDNA, one strand shown
# T4 sequence: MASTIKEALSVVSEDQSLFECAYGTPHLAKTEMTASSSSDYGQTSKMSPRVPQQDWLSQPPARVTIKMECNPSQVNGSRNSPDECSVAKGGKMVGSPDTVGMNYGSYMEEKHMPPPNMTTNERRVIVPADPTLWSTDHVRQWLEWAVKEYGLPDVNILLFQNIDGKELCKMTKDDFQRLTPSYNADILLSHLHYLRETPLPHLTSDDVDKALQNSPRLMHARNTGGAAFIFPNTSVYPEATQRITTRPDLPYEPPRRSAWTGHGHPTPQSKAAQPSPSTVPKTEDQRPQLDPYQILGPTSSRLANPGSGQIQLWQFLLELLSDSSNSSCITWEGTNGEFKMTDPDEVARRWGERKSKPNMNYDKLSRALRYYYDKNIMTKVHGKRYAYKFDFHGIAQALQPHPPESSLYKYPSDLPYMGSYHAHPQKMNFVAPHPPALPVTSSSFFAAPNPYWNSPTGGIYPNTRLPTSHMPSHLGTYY
# Outline: as §1
# ELF1 = ELF1 (Homo sapiens, UniProt P32519 1-619); conditions: protein: recombinant; tags: N-terminal GST; dsDNA, one strand shown
# Sequence of ELF1 (P32519 whole entry): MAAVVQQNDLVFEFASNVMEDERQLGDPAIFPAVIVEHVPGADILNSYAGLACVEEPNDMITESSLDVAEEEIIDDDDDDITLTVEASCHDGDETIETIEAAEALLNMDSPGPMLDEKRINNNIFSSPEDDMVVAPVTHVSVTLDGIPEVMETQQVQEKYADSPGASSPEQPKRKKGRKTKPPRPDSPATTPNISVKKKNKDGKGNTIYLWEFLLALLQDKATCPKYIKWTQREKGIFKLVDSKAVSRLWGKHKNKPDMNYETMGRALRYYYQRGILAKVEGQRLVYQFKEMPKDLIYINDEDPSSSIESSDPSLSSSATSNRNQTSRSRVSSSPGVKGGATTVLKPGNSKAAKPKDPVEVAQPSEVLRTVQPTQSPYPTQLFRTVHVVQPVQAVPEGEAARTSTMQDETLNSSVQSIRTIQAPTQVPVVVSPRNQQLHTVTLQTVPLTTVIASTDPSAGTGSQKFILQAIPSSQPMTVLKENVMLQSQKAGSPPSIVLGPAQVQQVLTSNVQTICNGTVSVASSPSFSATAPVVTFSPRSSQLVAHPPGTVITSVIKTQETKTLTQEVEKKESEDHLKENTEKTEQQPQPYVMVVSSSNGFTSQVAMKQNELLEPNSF
# Outline: as §1
# EHF = target: T5, EHF (Homo sapiens, UniProt Q9NZC4 1-300); conditions: protein: recombinant; tags: N-terminal GST; dsDNA, one strand shown
# T5 sequence: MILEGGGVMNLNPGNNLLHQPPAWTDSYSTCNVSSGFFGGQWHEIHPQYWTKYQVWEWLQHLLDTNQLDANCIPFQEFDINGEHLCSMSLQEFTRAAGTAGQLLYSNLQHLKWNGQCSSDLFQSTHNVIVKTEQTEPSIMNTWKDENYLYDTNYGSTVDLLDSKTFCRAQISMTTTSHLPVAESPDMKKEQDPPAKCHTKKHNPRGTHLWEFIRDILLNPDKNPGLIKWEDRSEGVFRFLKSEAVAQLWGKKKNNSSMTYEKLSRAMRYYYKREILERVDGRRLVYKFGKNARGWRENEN
# Outline: as §1
# SPI1 = SPI1 (Homo sapiens, UniProt P17947 1-270); conditions: protein: recombinant; tags: N-terminal GST; dsDNA, one strand shown
# Outline: as §1
# SPIB = SPIB (Homo sapiens, UniProt Q01892 1-262); conditions: protein: recombinant; tags: N-terminal GST; dsDNA, one strand shown
# Sequence of SPIB (Q01892 whole entry): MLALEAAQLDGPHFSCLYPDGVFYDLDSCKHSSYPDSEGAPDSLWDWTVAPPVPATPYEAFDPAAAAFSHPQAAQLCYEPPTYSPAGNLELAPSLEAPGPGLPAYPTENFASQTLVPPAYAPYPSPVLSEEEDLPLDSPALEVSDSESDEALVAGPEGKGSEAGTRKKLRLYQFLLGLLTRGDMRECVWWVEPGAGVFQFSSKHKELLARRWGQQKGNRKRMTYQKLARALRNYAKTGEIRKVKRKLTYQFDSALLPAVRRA
# Outline: as §1
# ELK3 = target: T6, ELK3 (Homo sapiens, UniProt P41970 1-407); conditions: protein: recombinant; tags: N-terminal GST; dsDNA, one strand shown
# T6 sequence: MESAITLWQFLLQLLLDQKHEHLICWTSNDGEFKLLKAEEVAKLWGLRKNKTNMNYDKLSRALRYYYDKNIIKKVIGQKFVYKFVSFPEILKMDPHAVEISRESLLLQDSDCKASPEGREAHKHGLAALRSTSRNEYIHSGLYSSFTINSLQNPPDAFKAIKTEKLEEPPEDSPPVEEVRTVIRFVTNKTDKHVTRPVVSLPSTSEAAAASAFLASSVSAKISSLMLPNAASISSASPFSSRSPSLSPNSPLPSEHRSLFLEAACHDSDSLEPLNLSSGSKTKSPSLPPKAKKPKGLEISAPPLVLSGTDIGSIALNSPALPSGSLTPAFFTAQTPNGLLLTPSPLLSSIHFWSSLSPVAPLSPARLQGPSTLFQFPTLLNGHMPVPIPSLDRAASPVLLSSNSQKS
# Outline: as §1
# FEV = target: T7, FEV (Homo sapiens, UniProt Q99581 1-238); conditions: protein: recombinant; tags: N-terminal GST; dsDNA, one strand shown
# T7 sequence: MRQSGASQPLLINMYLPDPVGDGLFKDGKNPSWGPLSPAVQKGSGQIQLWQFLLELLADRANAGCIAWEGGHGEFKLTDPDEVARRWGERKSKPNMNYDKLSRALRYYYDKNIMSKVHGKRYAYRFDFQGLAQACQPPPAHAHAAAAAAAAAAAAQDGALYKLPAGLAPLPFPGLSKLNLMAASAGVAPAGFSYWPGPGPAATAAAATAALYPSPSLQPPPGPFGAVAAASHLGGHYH
# Outline: as §1
# ETV5 = ETV5 (Homo sapiens, UniProt P41161 1-510); conditions: protein: recombinant; tags: N-terminal GST; dsDNA, one strand shown
# Sequence of ETV5 (P41161 whole entry): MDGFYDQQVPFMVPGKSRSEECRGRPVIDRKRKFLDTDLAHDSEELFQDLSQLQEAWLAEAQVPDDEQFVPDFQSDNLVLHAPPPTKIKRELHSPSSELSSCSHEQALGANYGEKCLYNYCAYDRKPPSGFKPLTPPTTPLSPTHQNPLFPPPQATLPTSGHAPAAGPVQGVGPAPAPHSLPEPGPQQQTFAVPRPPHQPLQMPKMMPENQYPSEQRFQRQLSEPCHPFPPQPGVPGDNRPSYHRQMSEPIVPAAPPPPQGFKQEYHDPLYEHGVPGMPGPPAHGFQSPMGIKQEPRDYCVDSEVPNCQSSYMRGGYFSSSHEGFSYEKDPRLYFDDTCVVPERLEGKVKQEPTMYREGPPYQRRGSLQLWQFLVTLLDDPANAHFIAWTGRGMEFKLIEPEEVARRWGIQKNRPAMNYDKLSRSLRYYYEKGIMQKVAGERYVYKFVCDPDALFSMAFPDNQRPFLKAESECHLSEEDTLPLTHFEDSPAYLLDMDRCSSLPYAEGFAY
# Outline: as §1
# HSF1 = HSF1 (Homo sapiens, UniProt Q00613 1-529); conditions: protein: recombinant; tags: N-terminal GST; chain copies: 3; dsDNA, one strand shown
# Sequence of HSF1 (Q00613 whole entry): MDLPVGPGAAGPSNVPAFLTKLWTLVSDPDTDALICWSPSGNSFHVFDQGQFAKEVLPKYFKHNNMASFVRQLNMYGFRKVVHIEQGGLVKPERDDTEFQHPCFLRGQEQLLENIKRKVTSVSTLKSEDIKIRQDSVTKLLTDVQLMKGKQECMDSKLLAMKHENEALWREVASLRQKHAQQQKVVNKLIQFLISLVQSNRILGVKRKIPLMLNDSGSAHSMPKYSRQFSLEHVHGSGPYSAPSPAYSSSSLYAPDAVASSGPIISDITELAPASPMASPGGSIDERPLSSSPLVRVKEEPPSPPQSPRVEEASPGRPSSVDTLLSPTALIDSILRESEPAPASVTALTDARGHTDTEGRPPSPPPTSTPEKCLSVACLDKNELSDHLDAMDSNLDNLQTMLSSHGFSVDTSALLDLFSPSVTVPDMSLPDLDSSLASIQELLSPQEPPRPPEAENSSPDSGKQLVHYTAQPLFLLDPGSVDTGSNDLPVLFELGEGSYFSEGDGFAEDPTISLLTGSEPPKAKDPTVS
# Outline: as §1
# SPIC = target: T8, SPIC (Homo sapiens, UniProt Q8N5J4 1-248); conditions: protein: recombinant; tags: N-terminal GST; dsDNA, one strand shown
# T8 sequence: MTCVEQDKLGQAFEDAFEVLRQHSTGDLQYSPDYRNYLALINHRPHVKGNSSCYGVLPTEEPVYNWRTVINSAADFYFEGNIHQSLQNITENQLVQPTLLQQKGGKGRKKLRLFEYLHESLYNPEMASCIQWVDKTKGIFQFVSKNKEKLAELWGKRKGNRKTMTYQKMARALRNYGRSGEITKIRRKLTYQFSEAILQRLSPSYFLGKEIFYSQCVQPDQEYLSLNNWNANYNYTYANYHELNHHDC
# Outline: as §1
# ELF4 = ELF4 (Homo sapiens, UniProt Q99607 1-663); conditions: protein: recombinant; tags: N-terminal GST; dsDNA, one strand shown
# Sequence of ELF4 (Q99607 whole entry): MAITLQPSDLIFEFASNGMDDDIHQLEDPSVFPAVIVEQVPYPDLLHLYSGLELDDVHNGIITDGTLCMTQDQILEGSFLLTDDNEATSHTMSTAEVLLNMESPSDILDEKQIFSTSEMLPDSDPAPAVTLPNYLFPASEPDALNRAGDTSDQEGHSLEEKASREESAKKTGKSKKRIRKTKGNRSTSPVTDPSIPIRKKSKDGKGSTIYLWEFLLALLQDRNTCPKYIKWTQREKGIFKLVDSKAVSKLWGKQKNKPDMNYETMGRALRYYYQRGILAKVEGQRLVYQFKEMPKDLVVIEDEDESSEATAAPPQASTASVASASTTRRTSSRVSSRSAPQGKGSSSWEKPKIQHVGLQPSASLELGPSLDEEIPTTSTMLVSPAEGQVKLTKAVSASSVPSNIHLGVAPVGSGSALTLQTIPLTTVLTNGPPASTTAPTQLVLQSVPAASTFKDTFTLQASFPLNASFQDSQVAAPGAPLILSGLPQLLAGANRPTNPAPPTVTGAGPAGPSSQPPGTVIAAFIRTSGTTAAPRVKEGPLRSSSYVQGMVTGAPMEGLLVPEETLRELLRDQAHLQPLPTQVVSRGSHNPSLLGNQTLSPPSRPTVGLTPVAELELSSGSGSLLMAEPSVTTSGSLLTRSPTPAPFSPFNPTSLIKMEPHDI
# Outline: as §1
# ELK4 = target: T9, ELK4 (Homo sapiens, UniProt P28324-2 1-405); conditions: protein: recombinant; tags: N-terminal GST; dsDNA, one strand shown
# T9 sequence: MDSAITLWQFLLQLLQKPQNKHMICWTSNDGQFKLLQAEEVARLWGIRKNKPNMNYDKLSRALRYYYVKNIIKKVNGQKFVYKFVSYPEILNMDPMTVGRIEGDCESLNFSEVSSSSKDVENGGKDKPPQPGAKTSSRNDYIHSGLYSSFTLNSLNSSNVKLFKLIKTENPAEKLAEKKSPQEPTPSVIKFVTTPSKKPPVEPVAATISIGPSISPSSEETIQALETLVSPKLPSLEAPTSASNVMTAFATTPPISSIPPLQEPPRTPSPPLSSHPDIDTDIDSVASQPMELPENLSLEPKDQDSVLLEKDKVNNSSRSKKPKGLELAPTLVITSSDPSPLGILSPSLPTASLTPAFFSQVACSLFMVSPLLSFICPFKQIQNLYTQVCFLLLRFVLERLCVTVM
# Outline: as §1
# ETV2 = target: T10, ETV2 (Homo sapiens, UniProt O00321 1-342); conditions: protein: recombinant; tags: N-terminal GST; dsDNA, one strand shown
# T10 sequence: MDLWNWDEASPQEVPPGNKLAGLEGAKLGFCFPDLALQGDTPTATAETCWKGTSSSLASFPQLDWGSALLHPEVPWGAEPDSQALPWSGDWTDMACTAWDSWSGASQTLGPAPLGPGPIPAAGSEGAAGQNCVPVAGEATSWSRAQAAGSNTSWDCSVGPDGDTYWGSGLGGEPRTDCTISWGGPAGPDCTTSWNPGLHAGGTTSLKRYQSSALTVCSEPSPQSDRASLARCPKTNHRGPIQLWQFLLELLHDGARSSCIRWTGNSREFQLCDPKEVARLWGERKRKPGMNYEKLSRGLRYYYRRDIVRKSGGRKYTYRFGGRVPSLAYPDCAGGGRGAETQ
# Outline: as §1
# ELF3 = target: T11, ELF3 (Homo sapiens, UniProt P78545 1-371); conditions: protein: recombinant; tags: N-terminal GST; dsDNA, one strand shown
# T11 sequence: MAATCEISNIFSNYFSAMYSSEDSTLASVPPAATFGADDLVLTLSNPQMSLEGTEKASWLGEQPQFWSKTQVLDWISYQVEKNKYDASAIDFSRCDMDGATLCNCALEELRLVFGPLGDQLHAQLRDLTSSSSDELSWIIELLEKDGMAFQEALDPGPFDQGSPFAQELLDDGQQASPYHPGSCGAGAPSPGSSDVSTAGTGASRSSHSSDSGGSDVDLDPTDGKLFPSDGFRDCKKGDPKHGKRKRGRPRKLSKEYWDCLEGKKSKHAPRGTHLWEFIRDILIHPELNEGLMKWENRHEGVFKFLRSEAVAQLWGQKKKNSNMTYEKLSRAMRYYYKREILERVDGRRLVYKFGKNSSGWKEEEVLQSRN
# Outline: as §1
# CRX = CRX (Homo sapiens, UniProt O43186 1-299); conditions: protein: recombinant; tags: N-terminal GST; dsDNA, one strand shown
# Sequence of CRX (O43186 whole entry): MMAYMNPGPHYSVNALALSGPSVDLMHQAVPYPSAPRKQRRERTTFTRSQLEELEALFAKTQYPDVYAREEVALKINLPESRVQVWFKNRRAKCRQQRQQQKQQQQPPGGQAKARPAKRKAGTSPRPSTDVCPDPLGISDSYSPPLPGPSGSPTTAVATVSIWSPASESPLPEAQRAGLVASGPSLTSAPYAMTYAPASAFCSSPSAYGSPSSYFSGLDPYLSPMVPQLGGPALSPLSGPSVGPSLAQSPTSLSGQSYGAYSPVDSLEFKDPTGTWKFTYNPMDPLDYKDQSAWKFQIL
# Outline: as §1
# ETV1 = ETV1 (Homo sapiens, UniProt P50549 1-477); conditions: protein: recombinant; tags: N-terminal GST; dsDNA, one strand shown
# Sequence of ETV1 (P50549 whole entry): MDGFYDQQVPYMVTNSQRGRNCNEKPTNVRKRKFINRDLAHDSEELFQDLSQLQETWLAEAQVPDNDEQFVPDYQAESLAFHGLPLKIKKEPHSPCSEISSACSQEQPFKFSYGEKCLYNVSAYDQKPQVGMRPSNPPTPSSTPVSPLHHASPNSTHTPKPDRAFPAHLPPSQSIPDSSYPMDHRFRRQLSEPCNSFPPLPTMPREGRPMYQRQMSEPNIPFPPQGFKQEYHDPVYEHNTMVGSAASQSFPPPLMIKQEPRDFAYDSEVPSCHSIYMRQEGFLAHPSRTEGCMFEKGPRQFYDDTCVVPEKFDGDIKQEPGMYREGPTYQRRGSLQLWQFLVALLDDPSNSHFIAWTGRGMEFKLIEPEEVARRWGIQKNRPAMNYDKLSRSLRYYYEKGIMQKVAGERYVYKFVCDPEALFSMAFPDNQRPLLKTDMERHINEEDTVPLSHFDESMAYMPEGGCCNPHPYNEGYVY
# Outline: as §1
sequence,measurement,setting,value
TTCCGG,binding signal,FLI1,"5.8 fold enrichment (6-mer frequency, TF over GST control)"
same,binding signal,ELK1,"5.94 fold enrichment (6-mer frequency, TF over GST control)"
same,binding signal,GABPA,"5.16 fold enrichment (6-mer frequency, TF over GST control)"
same,binding signal,ERG,"7.1 fold enrichment (6-mer frequency, TF over GST control)"
same,binding signal,ELF1,"5.41 fold enrichment (6-mer frequency, TF over GST control)"
same,binding signal,EHF,"5.96 fold enrichment (6-mer frequency, TF over GST control)"
same,binding signal,SPI1,"5.73 fold enrichment (6-mer frequency, TF over GST control)"
same,binding signal,SPIB,"5.9 fold enrichment (6-mer frequency, TF over GST control)"
same,binding signal,ELK3,"6.93 fold enrichment (6-mer frequency, TF over GST control)"
same,binding signal,FEV,"8.68 fold enrichment (6-mer frequency, TF over GST control)"
same,binding signal,ETV5,"6.4 fold enrichment (6-mer frequency, TF over GST control)"
same,binding signal,HSF1,"1.93 fold enrichment (6-mer frequency, TF over GST control)"
same,binding signal,SPIC,"5.6 fold enrichment (6-mer frequency, TF over GST control)"
same,binding signal,ELF4,"5.4 fold enrichment (6-mer frequency, TF over GST control)"
same,binding signal,ELK4,"4.67 fold enrichment (6-mer frequency, TF over GST control)"
same,binding signal,ETV2,"5.78 fold enrichment (6-mer frequency, TF over GST control)"
same,binding signal,ELF3,"5.14 fold enrichment (6-mer frequency, TF over GST control)"
same,binding signal,CRX,"1.33 fold enrichment (6-mer frequency, TF over GST control)"
same,binding signal,ETV1,"6.12 fold enrichment (6-mer frequency, TF over GST control)"
